Measured values taken from PubChem BioAssay (NCI).
The panel holds about 79,000 compounds, 15% with a hit somewhere; the sample as a whole holds those more often. Values without a mark were called inactive. Calls of active or inactive are those of the source. No stated cut-off is given here; in the data, active means growth inhibition above about 70%; inactive means the rest.

How the values were obtained:
[1] = NCI Yeast Anticancer Drug Screen. Data for the rad52 strain (AID 147);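 further: 0% = growth of vehicle-treated control cultures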; conditions: S. cerevisiae rad52 mutant growth inhibition, hits give high values
In short: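 The repair-mutant yeast strain was incubated with compounds, then growth was read and inhibition derived relative to vehicle.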

[2] = NCI Yeast Anticancer Drug Screen. Data for the wt1 strain (AID 149);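 further: 0% = growth of vehicle-treated wt1 cultures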; conditions: S. cerevisiae wt1 strain (SPY 50644) growth inhibition, hits give high values
In short: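 Readout: yeast growth inhibition, normalised to vehicle controls, in the wt1 strain exposed to test compounds.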

[3] = NCI Yeast Anticancer Drug Screen. Data for the rad50EPP+ strain (AID 151);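 further: 0% = growth of vehicle-treated control cultures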; conditions: S. cerevisiae rad50 mutant strain, hits give high values
In short: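 Vehicle-normalised growth inhibition; rad50EPP+ yeast strain, altered in DNA damage repair, compound-treated.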

[4] = NCI Yeast Anticancer Drug Screen. Data for the mgt1 strain (AID 153); conditions: S. cerevisiae mgt1 mutant growth inhibition, hits give high values
In short: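 Vehicle-normalized growth inhibition is determined in mgt1 yeast, a strain selected for a defined alteration in DNA repair or cell cycle control.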

[5] = NCI Yeast Anticancer Drug Screen. Data for the rad50 strain (AID 155);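 further: 0% = growth of vehicle-only cultures of the same strain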; conditions: S. cerevisiae rad50 strain growth inhibition, hits give high values
In short: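 Compounds were tested on a yeast strain with an engineered DNA damage repair alteration; the reported value is growth inhibition normalised to vehicle treatment.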

[6] = NCI Yeast Anticancer Drug Screen. Data for the mec2-1 strain (AID 157); conditions: S. cerevisiae mec2-1 strain, hits give high values
In short: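 Mutant yeast (mec2-1) grown with compound; growth inhibition relative to vehicle control reported.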

[7] = NCI Yeast Anticancer Drug Screen. Data for the rad14 strain (AID 159);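 further: 0% = growth of vehicle-treated control cultures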; conditions: S. cerevisiae rad14 strain growth inhibition, hits give high values
In short: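 Compound-treated yeast with a defined DNA-repair lesion; growth inhibition normalised to vehicle-treated cultures.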

[8] = NCI Yeast Anticancer Drug Screen. Data for the sgs1 mgt1 strain (AID 161);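 further: 0% = growth of cultures given vehicle only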; conditions: S. cerevisiae sgs1 mgt1 strain, hits give high values
In short: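 This yeast growth screen uses a strain with defined DNA-repair lesions; compound-treated growth is compared with vehicle-treated growth.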

[9] = NCI Yeast Anticancer Drug Screen. Data for the CLN2oe strain (AID 163);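 further: 0% = growth of vehicle-only control cultures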; conditions: S. cerevisiae CLN2oe strain, hits give high values
In short: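 Compounds are applied to yeast harbouring a defined cell-cycle control change; reduced growth compared with vehicle-treated controls gives the value.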

[10] = NCI Yeast Anticancer Drug Screen. Data for the cln2 rad14 strain (AID 165);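 further: 0% = growth equal to vehicle treated cultures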; conditions: S. cerevisiae cln2 rad14 strain, hits give high values
In short: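 Readout is yeast growth inhibition versus vehicle-treated controls, using a strain with cln2 and rad14 alterations exposed to compound.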

[11] = NCI Yeast Anticancer Drug Screen. Data for the bub3 strain (AID 167); conditions: S. cerevisiae bub3 mutant strain, hits give high values
In short: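 Growth of a checkpoint-deficient yeast mutant is measured after compound exposure. Values represent inhibition relative to vehicle.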

[12] = NCI Yeast Anticancer Drug Screen. Data for the wt2 strain (AID 169);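 further: 0% = growth of vehicle-treated yeast cultures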; conditions: S. cerevisiae wt2 strain growth inhibition, hits give high values
In short: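 Against vehicle-treated controls, the growth of yeast exposed to each compound was compared, and the inhibition was recorded.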

[13] = NCI Yeast Anticancer Drug Screen. Data for the mlh1 strain (AID 171);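 further: 0% = growth of vehicle-treated control cultures of the same strain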; conditions: S. cerevisiae mlh1 strain growth inhibition, hits give high values
In short: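 Measured: yeast growth. Reference: vehicle-treated controls. Organism: strain with a defined alteration affecting DNA damage repair or cell cycle control, treated with compound.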

[14] = NCI Yeast Anticancer Drug Screen. Data for the mlh1 rad18 strain (AID 175); conditions: S. cerevisiae mlh1 rad18 strain growth inhibition, hits give high values
In short: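 Genetically defined yeast (DNA repair-deficient) exposed to compounds; growth inhibition determined relative to vehicle.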

[15] = NCI Yeast Anticancer Drug Screen. Data for the rad18 strain (AID 177); conditions: S. cerevisiae rad18 mutant growth inhibition, hits give high values
In short: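 Vehicle-treated cultures served as the baseline for scoring compound-induced growth inhibition in DNA-repair-mutant yeast.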

[16] = at 5.0 µM (retest, dose inferred, filed as 0.5)
[17] = at 50.0 µM (retest, dose inferred, filed as 5.0)

SMILES: CCCCCCCCCCCCCC[N+](C)(CC(=O)[O-])Cc1ccccc1 (stereo not drawn)
- growth inhibition ([1]; at 1.2 µM): 2%
- growth inhibition ([1]; at 3.7 µM): 23%
- growth inhibition ([1]; at 11.0 µM): 99% (active)
- growth inhibition ([1]; at 33.0 µM): 98% (active)
- growth inhibition ([1]; at 100.0 µM): 99% (active)
- growth inhibition ([2]; at 1.2 µM): -1%
- growth inhibition ([2]; at 3.7 µM): 1%
- growth inhibition ([2]; at 11.0 µM): 99% (active)
- growth inhibition ([2]; at 33.0 µM): 54%
- growth inhibition ([2]; at 100.0 µM): 99% (active)
- growth inhibition ([3]; at 1.2 µM): 5%
- growth inhibition ([3]; at 3.7 µM): 32%
- growth inhibition ([3]; at 11.0 µM): 99% (active)
- growth inhibition ([3]; at 33.0 µM): 99% (active)
- growth inhibition ([3]; at 100.0 µM): 98% (active)
- growth inhibition ([4]; at 1.2 µM): 2%
- growth inhibition ([4]; at 3.7 µM): 26%
- growth inhibition ([4]; at 11.0 µM): 100% (active)
- growth inhibition ([4]; at 33.0 µM): 99% (active)
- growth inhibition ([4]; at 100.0 µM): 99% (active)
- growth inhibition ([5]; at 1.2 µM): 8%
- growth inhibition ([5]; at 3.7 µM): 50%
- growth inhibition [5, 16]: 8%
- growth inhibition ([5]; at 11.0 µM): 99% (active)
- growth inhibition ([5]; at 33.0 µM): 99% (active)
- growth inhibition [5, 17]: 99% (active)
- growth inhibition ([5]; at 50.0 µM): 98.8% (active)
- growth inhibition ([5]; at 100.0 µM): 99% (active)
- growth inhibition ([6]; at 1.2 µM): -2%
- growth inhibition ([6]; at 3.7 µM): 3%
- growth inhibition [6, 16]: 32%
- growth inhibition ([6]; at 11.0 µM): 99% (active)
- growth inhibition ([6]; at 33.0 µM): 99% (active)
- growth inhibition [6, 17]: 100% (active)
- growth inhibition ([6]; at 50.0 µM): 99.1% (active)
- growth inhibition ([6]; at 100.0 µM): 99% (active)
- growth inhibition ([7]; at 1.2 µM): 10%
- growth inhibition ([7]; at 3.7 µM): 30%
- growth inhibition ([7]; at 11.0 µM): 100% (active)
- growth inhibition ([7]; at 33.0 µM): 99% (active)
- growth inhibition ([7]; at 100.0 µM): 99% (active)
- growth inhibition [8, 16]: 13%
- growth inhibition [8, 17]: 99% (active)
- growth inhibition ([8]; at 50.0 µM): 98.8% (active)
- growth inhibition ([9]; at 1.2 µM): 5%
- growth inhibition ([9]; at 3.7 µM): 19%
- growth inhibition ([9]; at 11.0 µM): 99% (active)
- growth inhibition ([9]; at 33.0 µM): 99% (active)
- growth inhibition ([9]; at 100.0 µM): 99% (active)
- growth inhibition [10, 16]: 9%
- growth inhibition [10, 17]: 99% (active)
- growth inhibition ([10]; at 50.0 µM): 93.8% (active)
- growth inhibition ([11]; at 1.2 µM): -1%
- growth inhibition ([11]; at 3.7 µM): 10%
- growth inhibition [11, 16]: 2%
- growth inhibition ([11]; at 11.0 µM): 99% (active)
- growth inhibition ([11]; at 33.0 µM): 99% (active)
- growth inhibition [11, 17]: 99% (active)
- growth inhibition ([11]; at 50.0 µM): 98.9% (active)
- growth inhibition ([11]; at 100.0 µM): 98% (active)
- growth inhibition ([12]; at 1.2 µM): -6%
- growth inhibition ([12]; at 3.7 µM): 9%
- growth inhibition ([12]; at 11.0 µM): 100% (active)
- growth inhibition ([12]; at 33.0 µM): 60%
- growth inhibition ([12]; at 100.0 µM): 99% (active)
- growth inhibition ([13]; at 1.2 µM): 2%
- growth inhibition ([13]; at 3.7 µM): 31%
- growth inhibition ([13]; at 11.0 µM): 99% (active)
- growth inhibition ([13]; at 33.0 µM): 99% (active)
- growth inhibition ([13]; at 100.0 µM): 99% (active)
- growth inhibition [14, 16]: 1%
- growth inhibition [14, 17]: 99% (active)
- growth inhibition ([14]; at 50.0 µM): 99.1% (active)
- growth inhibition ([15]; at 1.2 µM): 3%
- growth inhibition ([15]; at 3.7 µM): 23%
- growth inhibition ([15]; at 11.0 µM): 99% (active)
- growth inhibition ([15]; at 33.0 µM): 99% (active)
- growth inhibition ([15]; at 100.0 µM): 99% (active)
